Assay results: the supplement of paper PMC11417369
± gives the standard deviation of the averaged measurements. Whole data set: some 25,000 sequences, median “ln(normalized median fluorescence intensity)” near 8.9, cut for the highest 2% near 10. The sample as a whole holds a higher share of the highest values than the screen did.

The sequences below were run on PfAP2-LT AP2 domain (GST-tagged) (assay: gcPBM binding intensity (ln(normalized median fluorescence intensity)); higher = stronger DNA binding).
How it was run: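 The highest Masliner-normalised natural-log median intensity across replicate spots of either probe orientation is reported as binding intensity. GST-tagged P. falciparum DNA-binding domains expressed in E. coli were applied for 1 h to an Agilent 4 × 180k array of primer-extended double-stranded 36-bp intergenic genomic probes plus negative controls, and bound protein was detected with Alexa488 anti-GST antibody and scanned at 488 nm.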

Row | Sequence | gcPBM binding intensity (ln)
1 | AAAAAATACAGACACACACACACACGCATATAAATA [CACACA_site7644] | 10.1 ± 0.25
2 | AACAATATATTGATATTATTTTAAGTGATTATATAT [XGTACX_negctrl_site205] | 8.57 ± 0.33
3 | GTTTGGTGGTGTTTTGGTACGTACGGGGGGGTATGT [XGTACX_site1983] | 10.9 ± 0.18
4 | TAAGTATAAATATTTACACACATTTGTTTTTTTTTA [CACACA_site7731] | 8.78 ± 0.4
5 | AAATTTTCACTTCAAAAACACACGTATTTTTTTCCT [CACACA_site3813] | 8.8 ± 0.47
6 | AAAATAAAATAAAACACAAAAAAATAAAACAAAATA [CACACA_negctrl_site16] | 8.87 ± 0.49
7 | AAGATAATTACGCACACACACACACGCCCACAACTA [CACACA_site7255] | 10.4 ± 0.12
8 | TACACAAAAATAAACACACACACATATATATATATA [CACACA_site1000] | 9.79 ± 0.23
9 | AAAAAAAAAACAAATACACACGCACCCAAAAAAAAA [CACACA_site8166] | 9.61 ± 0.18
10 | ATTATACACGCGCGCACACACAACAAAAAAAAAAAA [CACACA_site7630] | 9.43 ± 0.48
11 | TTTTTTTTTTAAATGTGTCCTCATTATAATATATGT [XGTACX_site5331] | 8.65 ± 0.47
12 | ATATATATATATGTCTGTACATAAAAAATAATAAAT [XGTACX_site3122] | 8.975 ± 0.064
13 | TACCAAAAGAAACACACACACAAAATATATAAATAT [CACACA_site1869] | 9.88 ± 0.28
14 | CACGCATACAGACACACACACACACCCATATATATA [CACACA_site636] | 10.2 ± 0.37
15 | GTTTAGATAAAAGGGCGTACATCTATTTTTGACTAA [XGTACX_site7170] | 8.62 ± 0.36
16 | GGAAACACAATATATACACACATATATATATATATA [CACACA_site235] | 10.1 ± 0.021
17 | TACCTATACAGACACACACACACACGCCCACAAAAA [CACACA_site6375] | 10.2 ± 0.37
18 | GTTCATAAATTAAACACACACACACCCCTGGATACC [CACACA_site3331] | 10.13 ± 0.085
19 | TGTTATTCTGCATATACACACAAATAACAATTTAAA [CACACA_site6943] | 8.67 ± 0.38
20 | ATAAAAATTTAAAAAGAACACACGAAAGAAGGACTT [CACACA_site3929] | 9.01 ± 0.53
21 | ATGCAATTATATAGTAGTACAAATTTATAAATATAC [XGTACX_site4869] | 8.94 ± 0.37
22 | AAAAAATTATATAATAATAGAACTATACATTTTATT [GTGCAC_negctrl_site645] | 8.44 ± 0.47
23 | AAATGGAAAAGGTGTACACAAAAAAAAGGGAAAAGC [CACACA_site5331] | 9.37 ± 0.5

Row | Sequence | gcPBM binding intensity (ln)
24 | ACATATAATAAAAAATGTACACACATAAGAAAATTT [XGTACX_site6153] | 9.16 ± 0.38
25 | AAAAAAAAAAAAAACACACACACAAAATAAACAAAC [CACACA_site2720] | 9.66 ± 0.44
26 | TGGTAATACCCATACACACACACATACACATATATA [CACACA_site8877] | 9.76 ± 0.32
27 | ATAAAACCAACATAGAGTACAGATCGACTATGTTTC [XGTACX_site4329] | 9.05 ± 0.47
28 | TATATATTAAAATAATCACACACATCAATTAATGGT [CACACA_site8331] | 9.09 ± 0.42
29 | AAAATACACAGACACACACACATATAAATAAATATT [CACACA_site7871] | 9.79 ± 0.19
30 | ATTTGTTATATATTCTTTTATGTTAATAATTCGAAT [CACACA_negctrl_site378] | 8.7 ± 0.45
31 | ATGAGTTACATGGGAAAAATATATATATATATATAT [CACACA_negctrl_site579] | 9.8 ± 0.23
32 | AAAAAAAAGAATTATTGTACAAAAGAACAATAAATA [XGTACX_site1368] | 8.73 ± 0.57
33 | TATTTGTAAATCGATACACACATATAGATTAATATA [CACACA_site6237] | 8.88 ± 0.35
34 | TTATTATTAAGACACACACACAAAAAAAAAAAAAAA [CACACA_site6805] | 9.26 ± 0.46
35 | AATGTAGGTTTATTTACACACAAATATAGATATATA [CACACA_site6825] | 8.96 ± 0.4
36 | TATATATATATATATGTGCACATTTATTGCCTTTGC | 10.11 ± 0.071
37 | ATCAAGCACGGACACACACACACACCCAGACCCCCA [CACACA_site4360] | 10.19 ± 0.099
38 | CACCCCCACAGACACACACACACACCCATATATATA [CACACA_site364] | 10.45 ± 0.042
39 | AAAAAAAAAATATACACACACACATACACATAAATA [CACACA_site3808] | 9.92 ± 0.21
40 | AAAATAAATAAATAAATAAATATATATATATATATA [XGTACX_negctrl_site345] | 9.16 ± 0.3
41 | AACCAGTTGATGTGTACACATATAGTAATAATTTTA [CACACA_site5564] | 9.16 ± 0.52
42 | ATAAATAAAAACACAAAACAAAACAAAACAAAACAA [CACACA_negctrl_site1257] | 8.82 ± 0.4
43 | ATAATATAATAATACACACTCATTATATATATAAAG [CACACA_site3956] | 8.82 ± 0.43
44 | TTAAAAAAAAGACACACACACATACACATATTTATA [CACACA_site7535] | 9.94 ± 0.35
45 | ATAAGAAGAAGAAAAACACACATATGTAGATATATA [CACACA_site7469] | 9.01 ± 0.42
46 | TTTTTTTTTTTAAGGTGTACAATAAAAATTTATGCA [XGTACX_site8860] | 8.23 ± 0.35

Row | Sequence | gcPBM binding intensity (ln)
47 | ATATAATGTGTAGGCCGTATTTACGTTTGGCAATCA [CACACA_negctrl_site1130] | 8.99 ± 0.56
48 | TAAGTTTGTCAATCAACACACACCTATTTATTATAT [CACACA_site3919] | 9.11 ± 0.35
49 | TTTTTTTTAGTATGAACACACATATAGATTATAAAA [CACACA_site7391] | 8.35 ± 0.41
50 | CACAAAAATAAACACACACACATATATATATATATA [CACACA_site4704] | 10.21 ± 0.057
51 | ATCTCTATGATATATACACACAAATATACAAAAAAA [CACACA_site6605] | 8.96 ± 0.45
52 | TATATATATAAACACACACACATATATATATATATA [CACACA_site4584] | 9.94 ± 0.14
53 | TATTTATAAACATACGCACACATTAAAATATATATA [CACACA_site6051] | 9.02 ± 0.4
54 | TATAAATATACACCCACACACATATATAAATAAATA [CACACA_site7717] | 9.65 ± 0.16
55 | CATATAAATAGACACACACACACATATAAATAAATA [CACACA_site7156] | 10.1 ± 0.4
56 | TATATACATACATATACACACATATATATATATATA [CACACA_site401] | 9.72 ± 0.21
57 | AAAAAAAAAAAAAACACACACACACGCATACAAAAT [CACACA_site6794] | 10.2 ± 0.13
58 | AAAAATGAAAGGTGTACACATACAAACATAGAAAGA [CACACA_site5020] | 9.38 ± 0.52
59 | TAAAAGTTAATATAAACACACAAAAATTAATAAATA [CACACA_site6316] | 8.73 ± 0.45
60 | TTTTTTAAATAATATTGTACAAAAAATGTATAAATA [XGTACX_site3010] | 8.44 ± 0.42
61 | TCTTTTTGCATGTGTGTGCGCACAAAATACACAAAA [GTGCAC_site9718] | 9.39 ± 0.3
62 | AAAACACCCAAACACACACACACATATATATATATA [CACACA_site9119] | 10.2 ± 0.35
63 | AAAAAAAAAAAAAACACACACACACGCATAAATATA [CACACA_site6217] | 9.95 ± 0.28
64 | AGCACACGCAGACACACACACACACGCACACGCACA [CACACA_site6306] | 10.3 ± 0.23
65 | TACAAAAATGTAGTCACACATATGTATACTTTTATG [CACACA_site5607] | 8.85 ± 0.42
66 | TTATTATTATGATTATTATGATGATTATACAACTGT [TGCATGCA_negctrl_site241] | 8.85 ± 0.35
67 | AAAAAAAAAAAAAAAACACACAAACAAATGAATAAA [CACACA_site5769] | 8.89 ± 0.5
68 | TACGCTCCCAGACACACACACACACCGATATAATAT [CACACA_site8098] | 9.89 ± 0.23
69 | CACACGCACAGACACACACACACATATAAATATGTA [CACACA_site6300] | 9.89 ± 0.37

Row | Sequence | gcPBM binding intensity (ln)
70 | TACAGAATTGTATATAGTACATAAAACAATATATAT [XGTACX_site7275] | 8.88 ± 0.4
71 | TATGTGCCAAAACACACACACATATATATATATATA [CACACA_site469] | 10.2 ± 0.2
72 | AACATATTAATGTACACACACCCACGCACAAACAAA [CACACA_site7320] | 9.765 ± 0.092
73 | TAAATAAATAAAAAAACACACATATATATATATATA [CACACA_site4029] | 9.6 ± 0.44
74 | AAAGTATTCTTTACACGTACATATATATAAATATAA [XGTACX_site7557] | 8.59 ± 0.33
75 | GTAATACCCAAACACACACACATACCCATATATATA [CACACA_site5510] | 10.1 ± 0.29
76 | CATAATAGTTATAAAATACACACCAGGCATGATAAA [CACACA_site329] | 9 ± 0.4
77 | TTTAAAAAAAAAAAAAAAAATTCTACATGTAATTTA [CACACA_negctrl_site1205] | 7.96 ± 0.41
78 | TGAACAGACGAGCACACACACACATATATATATATA [CACACA_site1019] | 10.3 ± 0.2
79 | TATGTAACCTGTTTTACACACCCCCACCCCCCTCTT [CACACA_site319] | 10.09 ± 0.05
80 | TATTCCCCCAAACACACACACACACCCACATACCAC [CACACA_site2304] | 10.5 ± 0.13
81 | TAACTTTGAAAAGATGGTACACAATAATATATATAT [XGTACX_site8667] | 8.83 ± 0.35
82 | GTGGTTGTAATGGTGGTGCATATTGTATATTATGTT | 9.515 ± 0.078
83 | CAAAGGGAAATTAACACACACATATATATATATATA [CACACA_site2453] | 10.3 ± 0.2
84 | TTAAAAAAAAAACACACACACATACCCATATATATA [CACACA_site5768] | 9.825 ± 0.021
85 | AGACATATAATATATACACACATATATATATATATA [CACACA_site1066] | 9.93 ± 0.085
86 | AAGACTGCACTTTAAGCACACAAATATATTTTTTTT [CACACA_site8337] | 8.86 ± 0.38
87 | ATTAATTATTTCAATGCATGTGAACACTATATATAA [TGCATGCA_site600] | 8.84 ± 0.42
88 | ATGGATAATAAGTTTACACACAAAAAAAAAGAAAAA [CACACA_site861] | 9.02 ± 0.57
89 | CATATATATAAATACACACACACACCCCTTATAATT [CACACA_site4064] | 10.2 ± 0.15
90 | TAGAATATCCCCTACACACCCAAATAATTTACAAAT [CACACA_site4825] | 9.3 ± 0.35
91 | CAAGAAAATGGACACACACACATATATATATATATA [CACACA_site6010] | 10.37 ± 0.092
92 | TTTATTAATAATTATACACACATATAAAATGAATAA [CACACA_site1359] | 8.58 ± 0.51
